Bioassay records deposited in PubChem by National Center for Advancing Translational Sciences (NCATS).
In the library only some 1.7% were active in any assay of this set; here they are far more common.
hERG WT inh – inhibitors of human wildtype KCNH2 potassium channel | Q12809 | U2OS, BacMam KCNH2, thallium flux FluxOr; hits give low values | 340,000 tested, 0.37% active | activity change, % at 1.84 µM;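 active = maximum activity change below -70%; inconclusive = maximum activity change between -70% and -50%; inactive = maximum activity change above -50%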
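U2OS cells were transduced with wild-type KCNH2 virus (2.03 x 10^8 / mL) for 4 h at room temperature, then cultured overnight at 37 C. Thallium flux was read with FluxOr dye. Rate constants were normalized to DMSO controls.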
TRPML1 inh – blocks the human TRPML1 channel. AID 624415. 390,000 tested, 0.02% active. activity change, negative = inhibition, % (no concentration beside the values). Q9GZU1. TRPML1-inducible cells, Ca2+ dye fluorescence, FDSS; hits give low values; inhibition of EC80 agonist-evoked calcium signal; in the data active = activity change below about -50%; inconclusive = between about -30% and that limit;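 also: stimulus is agonist 54-4 at its EC80 concentration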
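Tet-induced TRPML1-DL cells loaded with Ca8 no-wash calcium dye were read kinetically on FDSS. Compound addition was followed by EC80 agonist 54-4 (4 uM final); inhibition was read over 110 s.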
KCNH2 3.1 block – inhibitors of human KCNH2 3.1 potassium channel isoform; AID 720553; activity change, % (tested at about 1.8 µM); 340,000 tested, 0.95% active; U2OS KCNH2 3.1, thallium flux FluxOr; hits give low values;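 active = maximum activity change below -70%; inconclusive = maximum activity change from -70% to -50%; inactive = maximum activity change above -50%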;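 also: thallium influx rate constant from kinetic fluorescence after stimulation buffer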
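Kinetic fluorescence (2 min after stimulation buffer) measures Tl+ influx through KCNH2 3.1 expressed by viral transduction in U2OS cells; the rate constant is normalized against DMSO controls serving as positive and negative references.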
TRHR ag – TRH receptor (human) agonism; AID 493084; 360,000 tested, 0.18% active; TRHR cells, calcium flux fluo-8, FDSS agonist mode; activation, % at 2 µM; P34981; in the data active = activation above about 30%
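In this calcium-flux screen, cells bearing human TRHR are dye-loaded with fluo-8, baselined for 10 cycles, then exposed to library compounds; positive kinetic calcium responses during the agonist phase mark hits, with TRH as control.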
TRPML1 agonist – agonists of human TRPML1 channel; Q9GZU1; TRPML1-expressing cells, Ca2+ dye fluorescence, FDSS; activation, % (concentration not given with the values); 410,000 tested, 0.12% active; AID 624414; in the data active = activation above about 50%; inconclusive = mostly about 30% to 49%
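Tetracycline-induced TRPML1-DL cells are seeded and incubated overnight before loading with a no-wash Ca2+ dye and quencher. Agonist activity is taken from the 110 s fluorescence read following compound pin-transfer on an FDSS, before EC80 54-4 challenge.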
TRHR PAM – allosteric enhancers of human TRH receptor | enhancement, % at 2 µM | TRHR cells, fluo-8 calcium fluorescence, EC20 TRH enhancement | 360,000 tested, 0.66% active; in the data active = enhancement above about 30%
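Enhancer read-out: after compound pinning and an initial kinetic agonist-mode read, an EC20 of TRH (10 nM final) was injected and fluo-8 calcium signal (Ex 480/Em 530) followed at 1 s/cycle for 100 cycles in TRHR-expressing cells.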
Numbers stand for hits; 0 = inactive; ? = inconclusive; - = no result given.

SMILES	hERG WT inh	TRPML1 inh	KCNH2 3.1 block	TRHR ag	TRPML1 agonist	TRHR PAM
CN(C)C1CCC(CC2CCc3ccccc32)CC1 (centres undefined)	-	-	-	-	0	-
Cc1ccc(-c2nn(C)c(=O)c3ccccc23)cc1CNC(=O)NC1CCCCC1	-142	0	-166	0	0	0
Cc1cc(C)n2ncc(C(=O)NCc3ccccc3)c2n1	0	0	-87	0	0	0
CCOC(=O)CC(=O)CSc1nc2c(cc1C#N)CCCCCC2	-116	0	0	0	0	0
COc1ccccc1C(=O)Nc1ccnn1C1CCN(CCC(C)c2ccc(C)o2)CC1 (centres undefined)	-104	0	-98	0	0	0
COc1ccc(-c2nc(CN3CCC(C(=O)NCc4ccc(F)cc4)CC3)c(C)o2)cc1OC	-	0	-	0	0	0
Cc1ccc(/C(O)=C2\C(=O)C(=O)N(CC(C)O)C2c2ccc(N(C)C)cc2)cc1 (centres undefined)	-123	0	0	0	0	0
O=S(=O)(NC(=S)c1ccccc1)c1ccc(F)cc1	0	0	0	0	0	0
COC(=O)N/N=C(C)\C=C\c1ccco1	-	0	0	0	0	0
O=C(Nc1ccc(Br)cc1)c1cccc(S(=O)(=O)Nc2ccccn2)c1	-191	0	-	0	0	0
CC(C)Nc1ccc(Nc2ccnc3cc4ccccc4cc23)cc1	0	0	-91	0	0	0
COCCCn1c(=S)[nH]c2c(sc3ccccc32)c1=O	0	0	0	0	0	32
CC(C)/C=C/CN1CCN(CCCc2ccccc2)C(CCO)C1 (centres undefined)	0	0	0	0	0	33.9
CC1CCc2c(sc3ncn4c(SCC(=O)NCc5ccco5)nnc4c23)C1 (centres undefined)	0	0	0	0	0	0
Clc1ccc(/C(Cc2nc3ccccc3[nH]2)=N\Nc2ccccc2)cc1	0	0	-102	0	0	0
CN(CC(=O)NC(=O)NC1CCCCC1)c1ccccc1	0	0	0	0	0	0
CCCC(=O)Nc1ccccc1N1CCN(C(=O)C(C)C)CC1	0	0	0	0	0	32
O=C(c1cnn2c(C(F)F)cc(-c3ccccc3)nc12)N1CCc2ccccc2C1	0	0	0	0	58.5	0
CCOc1ccc(CN2CCN(C3CCSCC3)CC2CCO)cc1 (centres undefined)	0	0	-84.1	0	0	40.7
Cc1cc(C(=O)COC(=O)c2ccccc2O)c(C)n1CC1CCCO1 (centres undefined)	0	0	0	0	0	0
Cn1nc(-c2ccc(Cl)cc2)c2cc(C(=O)N3CCN(c4ccccc4)CC3)sc21	0	0	0	0	0	0
COc1ccc(NC(=O)c2cc3ccccc3o2)cn1	0	0	0	0	0	41
CCOC(=O)c1cnc2c(CC)cccc2c1NCCCN1CCOCC1	0	-	-73.5	0	-	0
CC(NC(=O)CNC(=O)c1cccc(Cl)c1)c1ccccc1 (centres undefined)	0	0	0	0	0	0
COc1ccc(Cl)cc1NC(=S)N1CC(C)OC(C)C1 (centres undefined)	0	0	0	0	0	33
SMILES	hERG WT inh	TRPML1 inh	KCNH2 3.1 block	TRHR ag	TRPML1 agonist	TRHR PAM
COC(=O)c1sc(NC(=O)c2cc3nc(-c4ccc(Br)cc4)cc(C(F)(F)F)n3n2)c(C(=O)OC)c1C	-	0	-	0	0	0
CCSc1nnc(NC(=O)c2ccc3ccccc3n2)s1	0	0	0	0	0	0
O=C(CCN1C(=O)c2ccccc2C1=O)NC(=S)Nc1ccccc1	0	0	0	0	0	0
CN(C)S(=O)(=O)c1cccc(NC(=O)c2cccc(N3C(=O)CCC3=O)c2)c1	0	0	0	0	0	0
O=S(=O)(c1ccc(Cl)cc1)N1CCN(c2nc(-c3cccs3)nc3ccccc23)CC1	0	0	-90	0	0	0
COc1ccc(-c2cc(C(=O)Nc3cnn(Cc4ccccc4C)c3)no2)cc1OC	-248	0	0	0	0	0
